For orientation: AC50 means the concentration at which the activity in the assay is half-maximal.

The structures appear in SMILES notation. Among all 16,000 compounds or so, about 5,800 (36%) were called active. Not shown: some 23% with an inconclusive outcome. This is one part of the list. A number with no mark means an inactive call. Calls come from the whole dose curve; as a rule, active = well fitted curve in the direction sought with a large enough effect; inconclusive = small, poorly fitted or top-dose-only effect, or effect the other way; inactive = no such curve, though single readings can be large or run the other way.
% is set by controls: 0 for no effect and ±100 for the full control effect.

Chain of Cytochrome P450 2C19 (Homo sapiens) (P33261 whole entry, looked up): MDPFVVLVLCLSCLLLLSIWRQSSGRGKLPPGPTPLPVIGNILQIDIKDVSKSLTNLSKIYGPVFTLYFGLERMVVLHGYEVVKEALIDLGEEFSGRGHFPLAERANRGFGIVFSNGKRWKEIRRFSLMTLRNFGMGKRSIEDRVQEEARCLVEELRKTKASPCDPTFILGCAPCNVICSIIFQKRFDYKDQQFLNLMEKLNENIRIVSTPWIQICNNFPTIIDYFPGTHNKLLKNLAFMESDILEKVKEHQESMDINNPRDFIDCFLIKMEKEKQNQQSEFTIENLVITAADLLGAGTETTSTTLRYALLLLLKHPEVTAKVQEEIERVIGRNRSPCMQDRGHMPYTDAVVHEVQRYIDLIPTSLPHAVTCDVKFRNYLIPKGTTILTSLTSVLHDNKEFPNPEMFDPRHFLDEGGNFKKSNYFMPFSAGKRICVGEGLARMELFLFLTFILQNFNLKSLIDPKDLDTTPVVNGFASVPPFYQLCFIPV

This assay concerns the target Cytochrome P450 2C19 (Homo sapiens) (UniProt P33261). Kind of assay: Cytochrome panel assay with activity outcomes. Particulars: recombinant CYP, pro-luciferin dealkylation, luminescence, p450-cyp2c19; series mostly up to 57.1 µM.
With `Cc1ccc(CNC(=O)CN2C(=O)COc3ccc(C)cc32)cc1`, the AC50 was 2.82 µM (active).

As for `CCCC[C@H](CC)CN1CN(C[C@@H](CC)CCCC)CC(C)(N)C1`, the activity, negative = inhibition is -6.91% [at 25.6 µM]. On the same count and under the same terms, with `CO[C@@H]1COC(=O)C/C=C\[C@@H](C)[C@@H]2C=C[C@H](O)[C@@H](COC(=O)CCC[C@H]1C)O2` the figure was -8.99% [at 11.4 µM]. For `COc1cccc(Nc2ncc3nc(-c4cccs4)c(=O)n(Cc4cccs4)c3n2)c1`, the AC50 result was “inactive”.

`Cn1c(Sc2ccc(-c3cccnc3)n2C)ccc1-c1cccnc1`: the AC50 was 1 µM (active). On to `CCNc1ncc2nc(-c3cc(F)cc(F)c3)c(=O)n(Cc3cccs3)c2n1`, for which the AC50 result is “inactive”. Still for that read-out and setting: the figure for `COc1ccc(CNc2cc(-c3ccccc3OC)ncn2)c(OC)c1` is 2 µM (active); for `CNC(=S)NNC(=O)COc1ccccc1C` it is “inactive”. The same measure, in the same setting: the entry for `CCCC(CCC)C(=O)NNc1cc(=O)c2c(=O)n(C)c(=O)n(C)c2[nH]1` is “inactive”; for `O=C(c1cnc(N2CCN(c3ncccn3)CC2)c2ccccc12)N1CCN(c2ncccn2)CC1` it is 10 µM (active). On to `CCOc1ccc(CCNC(=O)C2CCN(S(=O)(=O)CC)CC2)cc1OCC`, for which the AC50 entry was “inactive”. Same read-out and setting: with `C=CCN=C1CC(C)(C)CC(=O)/C1=C(/O)CCC(=O)OC` the figure was 14.1 µM (active); with `CN1CCN(c2ncc3nc(-c4cc(F)cc(F)c4)c(=O)n(CCC#N)c3n2)CC1`, “inactive”.

`COC(=O)c1cc(OC)c(OC)cc1NC(=S)N1CCN(C)CC1`: the AC50 entry was “inactive”. The same measure, in the same setting: the entry for `Cc1ccc(C)c(-n2c(Cc3cc(=O)[nH]c(=O)[nH]3)nnc2SCC(=O)NCC2CCCO2)c1` (stereo unspecified) is “inactive”; for `Cn1c(=O)c2c(nc(Cl)n2Cc2ccc(Cl)c(Cl)c2)n(C)c1=O` it is 2 µM (active); for `O=c1oc2c(Cl)cc(Cl)cc2cc1-c1nnc(Nc2ccccc2F)s1` it is “inactive”.

As to `CO[C@@H]1COC(=O)C/C=C\[C@H](C)COC(=O)[C@H](C)NC(=O)C/C=C\[C@H]1C`, the activity, negative = inhibition is -28.2% [at 11.4 µM].

Take `CCOC(=O)c1ccc(N)cc1`: the AC50 entry was “inactive”. Still for that read-out and setting: with `N[C@H](C(=O)O)c1ccc(C(=O)O)cc1` the entry was “inactive”; with `CCOc1ccc(N(CCC#N)S(=O)(=O)c2ccc(OC)cc2)cc1`, 3.55 µM (active). Regarding `C#CCCCC(=O)Nc1ccccc1`, the AC50 entry was “inactive”. On the same count and under the same terms, the figure for `C/C(N)=C(/C#N)C(=O)CSc1nnc(COc2cc(C)ccc2C)o1` is 3.55 µM (active); for `COc1ccc(CNC(=O)/C=C/c2ccc(OCCCF)cc2)cc1` it is “inactive”; for `C=CCn1c(SCC)nc2sc3c(c2c1=O)CCc1ccccc1-3` it is 8.91 µM (active). Consider `Cc1nc2nc(SCC(=O)NCc3ccco3)nn2c(C)c1Cc1c(F)cccc1Cl`, for which the AC50 was 15.8 µM (active). Same read-out and setting: with `COc1ccc(C(=O)c2c[nH]c(C(=O)NCc3cccs3)c2)cc1` the entry was “inactive”; with `COc1cccc(Cn2c(=O)c(-c3ccc(Cl)cc3)nc3cnc(N4CCNCC4)nc32)c1`, 25.1 µM (active); with `O=C(NCCc1ccc(Cl)cc1)C1CCN(S(=O)(=O)N2CCC3(CC2)OCCO3)CC1`, 4.47 µM (active). Consider `CS(=O)(=O)N1CC(C(=O)NC2CC2)Oc2ccc(Cl)cc21` (stereo unspecified), for which the AC50 is 7.08 µM (active).

Regarding `Cn1c(=O)c2cc(S(=O)(=O)NCCC(=O)NCc3ccccc3Cl)ccc2n(C)c1=O`, the AC50 entry is “inactive”. Take `CC(C)c1ccc(/C=N/NC(=O)CN(c2cccc(Cl)c2Cl)S(C)(=O)=O)cc1`: the AC50 was 15.8 µM (active).

For `Cc1ccc(S(=O)(=O)NCCSc2nnnn2C)cc1`, the AC50 was 5.01 µM (active).

With `C[C@@]12CCC(=O)C=C1CC[C@H]1[C@@H]2[C@@H](O)C[C@]2(C)[C@@H]1CC[C@@]2(O)C(=O)COC(=O)C1CCCC1`, the activity, negative = inhibition is -27.7% [at 11.4 µM]. For `COc1cccc(OCC(=O)NN=C2c3ccccc3-c3ccccc32)c1`, the AC50 is 0.708 µM (active). On to `CC(C)NC[C@H](O)c1ccc(NS(C)(=O)=O)cc1`, for which the AC50 entry is “inactive”. In the case of `COc1ccc(NC(=O)N2CC3(CCN(C(=O)c4cccn4C)CC3)C2)cc1`, the AC50 result was “inactive”. Still for that read-out and setting: with `CC(C)NC[C@@H](O)COc1ccc(COCCOC(C)C)cc1` the entry was “inactive”; with `c1ccc2c(Nc3ccncc3)nc(-c3ccc4c(c3)OCO4)nc2c1`, 3.98 µM (active); with `COCOc1ccc(Br)cc1C(=O)[C@H]1O[C@H]1c1cccc(OC)c1`, 0.0631 µM (active). Still for that read-out and setting: the figure for `Cc1nc(SCC(=O)c2ccc(F)cc2)c([N+](=O)[O-])[nH]1` is 8.91 µM (active). In the case of `CCOc1ccc(CC(=O)Nc2sc(Cc3ccccc3)c(C)c2C(N)=O)cc1OCC`, the AC50 was 4.47 µM (active). In the case of `Cc1nn(Cc2c(F)c(F)c(F)c(F)c2F)c(C)c1NC(=O)c1c(-c2ccccc2)nn(-c2ccccc2)c1C`, the AC50 was 2.24 µM (active). In the case of `CCOC(=O)c1nnn(-c2nc(OC)nc(N3CCCCC3)n2)c1-c1ccccc1`, the AC50 is 7.94 µM (active). Still for that read-out and setting: the entry for `Cc1ccc(NC(=O)c2ccc(CSc3nnc(-c4ccncc4)n3C)cc2)cc1` is “inactive”. Consider `OCCNc1ncnc2nc[nH]c12`, for which the activity, negative = inhibition is 10.2% [at 11.4 µM]. For `COc1ncc2nc(-c3ccc(Cl)cc3)c(=O)n(C[C@H]3CCCO3)c2n1`, the AC50 is 10 µM (active). Same read-out and setting: with `O=C(NC(=S)Nc1cccc(Cl)c1N1CCCC1)c1ccc(-c2cccc([N+](=O)[O-])c2)o1` the entry was “inactive”; with `Cn1c(=O)[nH]c2ncn(C)c2c1=O`, “inactive”. On the same count and under the same terms, the entry for `COC(=O)c1ccccc1NC(=O)c1cc2nc(C3CC3)cc(C(F)(F)F)n2n1` is “inactive”; for `CCC1CC(CSc2ncn[nH]2)OC1=O` (stereo unspecified) it is “inactive”. Same read-out and setting: the figure for `C=CCn1c(NCc2ccccc2)nc2ccccc21` is 3.16 µM (active); for `Cc1cccc(NC(=O)C2CCN(S(=O)(=O)c3cccc4nsnc34)CC2)n1` it is 10 µM (active). In the case of `COc1ccc(-c2noc(C3CCCN(C(=O)c4ccccc4OC)C3)n2)cc1OC` (stereo unspecified), the AC50 is 11.2 µM (active). Turning to `CC(C)(C)c1nnc(NC(=O)c2cc(-c3ccccc3)nc3ccccc23)s1`, the AC50 was 5.01 µM (active). Same read-out and setting: the figure for `CCOC(=O)c1nnc(-c2ccccc2)nc1NCc1ccccc1` is 25.1 µM (active). For the compound `O=C(Cc1ccc(Br)cc1)Nc1ccccc1Sc1ccccc1`, the AC50 was 0.178 µM (active).

For the compound `CC(C)/C(=N/[N+](C)(C)C)c1ccccc1`, the activity, negative = inhibition was 18.6% [at 11.4 µM].

As to `O=c1cc(CF)[nH]c(=S)[nH]1`, the activity, negative = inhibition was 16.1% [at 11.4 µM].

With `Cc1cccc(NC2=NC(=S)N(c3ccc(C(=O)O)cc3)C23CCCCC3)c1`, the AC50 result is “inactive”. In the case of `Cc1c(C(=O)O)nc(/C=C\C(=O)O)[nH]c1=O`, the activity, negative = inhibition was 18.2% [at 11.4 µM].
